Test results reported in paper PMC7862700, “An all-to-all approach to the identification of sequence-specific readers for epigenetic DNA modifications on cytosine”.

Assays:
Assay in all cases: DAPPL (digital affinity profiling via proximity ligation, sequencing); 10 mM Tris-HCl pH 7.5, 50 mM NaCl, 1 mM DTT, 4% glycerol, room temperature, 30 min; GST-TFs on glutathione beads, 16-mer random dsDNA library, 0.1% formaldehyde crosslink after washing; high values mean tight binding
[1] = molecular target: T1, FLI1 (Homo sapiens, UniProt Q01543 1-452); settings: protein: recombinant; tags: N-terminal GST; dsDNA, one strand shown
T1 sequence: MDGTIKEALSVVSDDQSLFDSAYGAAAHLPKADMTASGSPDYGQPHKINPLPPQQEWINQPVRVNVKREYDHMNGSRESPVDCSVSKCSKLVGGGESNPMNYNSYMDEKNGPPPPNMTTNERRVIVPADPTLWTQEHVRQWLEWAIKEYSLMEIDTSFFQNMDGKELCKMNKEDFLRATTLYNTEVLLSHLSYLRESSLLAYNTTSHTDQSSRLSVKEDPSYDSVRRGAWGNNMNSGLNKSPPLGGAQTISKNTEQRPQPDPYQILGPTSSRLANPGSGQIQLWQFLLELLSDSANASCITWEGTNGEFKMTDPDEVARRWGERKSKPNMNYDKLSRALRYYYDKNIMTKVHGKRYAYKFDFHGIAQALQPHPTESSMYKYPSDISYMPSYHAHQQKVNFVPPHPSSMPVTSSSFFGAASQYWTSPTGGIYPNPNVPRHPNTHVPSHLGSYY
In short: (§1)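 Yeast served to express human transcription factors as GST fusions, which were then captured on glutathione beads and labelled with DNA barcodes. Pooled with a tag-only sample, they were incubated with 200 nmole of a 16-mer random double-stranded DNA library for 30 min at room temperature in Tris/NaCl/DTT/glycerol buffer, washed, crosslinked with 0.1% formaldehyde, ligated by proximity, amplified by PCR and sequenced. Dividing each hexamer's read frequency for a factor by its frequency for the tag-only sample gives the binding signal.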

[2] = molecular target: T2, ELK1 (Homo sapiens, UniProt P19419 1-428); settings: protein: recombinant; tags: N-terminal GST; dsDNA, one strand shown
T2 sequence: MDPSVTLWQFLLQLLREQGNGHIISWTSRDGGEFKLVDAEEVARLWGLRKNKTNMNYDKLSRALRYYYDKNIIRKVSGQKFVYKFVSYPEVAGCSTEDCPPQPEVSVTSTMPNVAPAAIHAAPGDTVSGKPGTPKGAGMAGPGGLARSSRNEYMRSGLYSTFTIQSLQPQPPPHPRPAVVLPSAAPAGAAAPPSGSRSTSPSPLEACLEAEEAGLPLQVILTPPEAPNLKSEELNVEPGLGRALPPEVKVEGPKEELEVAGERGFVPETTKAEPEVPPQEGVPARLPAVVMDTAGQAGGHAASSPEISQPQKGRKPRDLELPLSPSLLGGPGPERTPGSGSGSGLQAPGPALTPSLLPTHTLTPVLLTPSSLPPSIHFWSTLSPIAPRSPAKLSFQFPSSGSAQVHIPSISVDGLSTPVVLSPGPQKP
In short: as §1

[3] = molecular target: T3, GABPA (Homo sapiens, UniProt Q06546 1-454); settings: protein: recombinant; tags: N-terminal GST; dsDNA, one strand shown
T3 sequence: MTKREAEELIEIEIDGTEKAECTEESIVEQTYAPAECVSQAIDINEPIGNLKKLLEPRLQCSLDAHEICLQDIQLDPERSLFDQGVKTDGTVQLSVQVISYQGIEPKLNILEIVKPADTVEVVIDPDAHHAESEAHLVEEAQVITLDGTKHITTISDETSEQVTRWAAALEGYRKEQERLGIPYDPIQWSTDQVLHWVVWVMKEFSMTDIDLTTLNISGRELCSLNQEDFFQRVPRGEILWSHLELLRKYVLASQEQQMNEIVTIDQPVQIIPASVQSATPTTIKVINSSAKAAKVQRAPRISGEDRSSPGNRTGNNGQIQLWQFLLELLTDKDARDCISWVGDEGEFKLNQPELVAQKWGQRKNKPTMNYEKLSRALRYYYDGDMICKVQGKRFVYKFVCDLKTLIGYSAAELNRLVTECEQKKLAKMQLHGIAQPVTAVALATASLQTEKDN
In short: as §1

[4] = molecular target: T4, ERG (Homo sapiens, UniProt P11308 1-479); settings: protein: recombinant; tags: N-terminal GST; dsDNA, one strand shown
T4 sequence: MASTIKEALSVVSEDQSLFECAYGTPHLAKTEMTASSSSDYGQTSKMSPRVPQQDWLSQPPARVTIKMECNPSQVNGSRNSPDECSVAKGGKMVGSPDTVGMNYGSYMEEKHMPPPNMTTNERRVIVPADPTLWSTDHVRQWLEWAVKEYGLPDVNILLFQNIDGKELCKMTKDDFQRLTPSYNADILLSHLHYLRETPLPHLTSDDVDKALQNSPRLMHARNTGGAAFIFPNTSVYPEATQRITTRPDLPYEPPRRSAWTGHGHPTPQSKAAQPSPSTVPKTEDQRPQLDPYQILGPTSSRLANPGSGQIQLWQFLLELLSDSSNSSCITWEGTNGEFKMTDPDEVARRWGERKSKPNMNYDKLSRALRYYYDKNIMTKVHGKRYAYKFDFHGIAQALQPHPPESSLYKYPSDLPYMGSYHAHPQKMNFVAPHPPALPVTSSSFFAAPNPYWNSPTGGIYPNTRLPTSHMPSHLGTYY
In short: as §1

[5] = molecular target: ELF1 (Homo sapiens, UniProt P32519 1-619); settings: protein: recombinant; tags: N-terminal GST; dsDNA, one strand shown
ELF1, sequence (P32519 whole entry): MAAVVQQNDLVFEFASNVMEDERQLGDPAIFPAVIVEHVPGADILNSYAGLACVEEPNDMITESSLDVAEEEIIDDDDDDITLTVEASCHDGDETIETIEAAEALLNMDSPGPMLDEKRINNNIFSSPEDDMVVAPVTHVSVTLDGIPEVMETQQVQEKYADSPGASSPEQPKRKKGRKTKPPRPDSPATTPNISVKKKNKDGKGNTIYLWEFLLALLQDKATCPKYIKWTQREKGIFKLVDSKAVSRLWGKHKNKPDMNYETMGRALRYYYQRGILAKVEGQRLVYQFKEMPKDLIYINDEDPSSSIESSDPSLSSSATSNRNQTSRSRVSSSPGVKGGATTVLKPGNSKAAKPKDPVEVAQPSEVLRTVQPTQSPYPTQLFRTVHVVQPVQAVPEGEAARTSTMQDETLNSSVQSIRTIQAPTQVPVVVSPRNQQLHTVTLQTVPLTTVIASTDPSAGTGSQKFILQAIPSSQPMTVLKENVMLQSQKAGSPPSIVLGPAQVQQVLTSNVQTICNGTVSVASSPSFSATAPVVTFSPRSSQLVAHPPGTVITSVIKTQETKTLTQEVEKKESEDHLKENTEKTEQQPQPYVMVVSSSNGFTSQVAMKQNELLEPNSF
In short: as §1

[6] = molecular target: T5, EHF (Homo sapiens, UniProt Q9NZC4 1-300); settings: protein: recombinant; tags: N-terminal GST; dsDNA, one strand shown
T5 sequence: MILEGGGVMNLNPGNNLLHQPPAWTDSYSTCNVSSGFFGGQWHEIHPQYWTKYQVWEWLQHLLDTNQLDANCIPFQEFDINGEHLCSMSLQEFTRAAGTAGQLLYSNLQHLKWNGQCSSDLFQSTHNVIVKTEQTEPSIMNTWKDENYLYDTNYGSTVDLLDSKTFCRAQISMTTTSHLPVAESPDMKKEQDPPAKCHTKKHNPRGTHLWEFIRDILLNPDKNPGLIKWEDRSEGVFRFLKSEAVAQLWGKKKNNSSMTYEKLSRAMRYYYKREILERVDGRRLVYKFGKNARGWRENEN
In short: as §1

[7] = molecular target: SPI1 (Homo sapiens, UniProt P17947 1-270); settings: protein: recombinant; tags: N-terminal GST; dsDNA, one strand shown
In short: as §1

[8] = molecular target: SPIB (Homo sapiens, UniProt Q01892 1-262); settings: protein: recombinant; tags: N-terminal GST; dsDNA, one strand shown
SPIB, sequence (Q01892 whole entry): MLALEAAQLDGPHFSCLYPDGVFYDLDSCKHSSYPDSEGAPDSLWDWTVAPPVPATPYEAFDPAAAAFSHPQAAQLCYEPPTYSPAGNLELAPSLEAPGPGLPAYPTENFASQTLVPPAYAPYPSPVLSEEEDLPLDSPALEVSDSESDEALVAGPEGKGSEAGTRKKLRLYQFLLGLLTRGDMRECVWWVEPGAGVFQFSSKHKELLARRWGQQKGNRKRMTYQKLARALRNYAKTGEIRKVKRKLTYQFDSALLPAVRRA
In short: as §1

[9] = molecular target: T6, ELK3 (Homo sapiens, UniProt P41970 1-407); settings: protein: recombinant; tags: N-terminal GST; dsDNA, one strand shown
T6 sequence: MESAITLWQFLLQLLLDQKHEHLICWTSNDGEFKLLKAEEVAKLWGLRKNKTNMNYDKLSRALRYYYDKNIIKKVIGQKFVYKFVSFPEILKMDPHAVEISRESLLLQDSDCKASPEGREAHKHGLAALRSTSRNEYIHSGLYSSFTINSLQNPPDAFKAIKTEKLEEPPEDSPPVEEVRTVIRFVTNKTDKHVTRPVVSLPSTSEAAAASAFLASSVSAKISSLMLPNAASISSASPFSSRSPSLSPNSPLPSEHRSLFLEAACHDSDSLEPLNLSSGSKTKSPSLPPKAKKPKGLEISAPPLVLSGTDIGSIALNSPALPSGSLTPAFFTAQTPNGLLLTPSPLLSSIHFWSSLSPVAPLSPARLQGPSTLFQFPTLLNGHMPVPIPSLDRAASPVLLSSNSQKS
In short: as §1

[10] = molecular target: T7, FEV (Homo sapiens, UniProt Q99581 1-238); settings: protein: recombinant; tags: N-terminal GST; dsDNA, one strand shown
T7 sequence: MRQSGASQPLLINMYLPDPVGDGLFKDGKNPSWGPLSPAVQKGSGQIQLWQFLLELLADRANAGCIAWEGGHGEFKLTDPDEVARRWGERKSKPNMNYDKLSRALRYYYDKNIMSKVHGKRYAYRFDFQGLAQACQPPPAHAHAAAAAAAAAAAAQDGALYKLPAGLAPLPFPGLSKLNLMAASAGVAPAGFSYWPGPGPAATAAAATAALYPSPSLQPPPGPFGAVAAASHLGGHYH
In short: as §1

[11] = molecular target: ETV5 (Homo sapiens, UniProt P41161 1-510); settings: protein: recombinant; tags: N-terminal GST; dsDNA, one strand shown
ETV5, sequence (P41161 whole entry): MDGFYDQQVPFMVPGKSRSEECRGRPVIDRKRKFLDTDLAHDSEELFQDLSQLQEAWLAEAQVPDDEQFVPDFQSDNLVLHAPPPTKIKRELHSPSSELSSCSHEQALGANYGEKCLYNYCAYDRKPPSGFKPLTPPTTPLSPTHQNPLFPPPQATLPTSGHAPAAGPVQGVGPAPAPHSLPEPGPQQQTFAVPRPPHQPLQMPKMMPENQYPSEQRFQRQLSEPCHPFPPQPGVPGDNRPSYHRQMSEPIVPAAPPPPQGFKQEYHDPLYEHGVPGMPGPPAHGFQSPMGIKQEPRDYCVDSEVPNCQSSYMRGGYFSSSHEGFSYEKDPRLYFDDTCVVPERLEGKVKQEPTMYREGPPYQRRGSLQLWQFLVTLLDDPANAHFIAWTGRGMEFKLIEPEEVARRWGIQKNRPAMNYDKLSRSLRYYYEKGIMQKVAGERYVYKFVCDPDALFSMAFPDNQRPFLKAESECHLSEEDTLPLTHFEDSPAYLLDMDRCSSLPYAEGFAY
In short: as §1

[12] = molecular target: HSF1 (Homo sapiens, UniProt Q00613 1-529); settings: protein: recombinant; tags: N-terminal GST; chain copies: 3; dsDNA, one strand shown
HSF1, sequence (Q00613 whole entry): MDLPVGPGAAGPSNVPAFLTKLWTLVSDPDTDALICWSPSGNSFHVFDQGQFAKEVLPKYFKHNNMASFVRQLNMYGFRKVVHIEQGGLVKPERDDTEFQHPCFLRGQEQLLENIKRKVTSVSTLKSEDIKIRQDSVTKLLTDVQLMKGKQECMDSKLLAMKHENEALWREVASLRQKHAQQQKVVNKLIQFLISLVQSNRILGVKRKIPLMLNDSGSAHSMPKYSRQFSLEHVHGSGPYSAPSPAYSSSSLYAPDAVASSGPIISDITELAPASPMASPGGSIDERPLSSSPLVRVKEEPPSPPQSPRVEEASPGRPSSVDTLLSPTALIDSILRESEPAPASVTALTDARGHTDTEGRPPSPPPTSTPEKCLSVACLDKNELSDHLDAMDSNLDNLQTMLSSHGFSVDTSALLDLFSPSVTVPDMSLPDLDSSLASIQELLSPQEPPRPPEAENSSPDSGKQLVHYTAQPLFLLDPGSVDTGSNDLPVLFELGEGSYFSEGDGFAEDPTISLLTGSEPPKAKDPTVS
In short: as §1

[13] = molecular target: T8, SPIC (Homo sapiens, UniProt Q8N5J4 1-248); settings: protein: recombinant; tags: N-terminal GST; dsDNA, one strand shown
T8 sequence: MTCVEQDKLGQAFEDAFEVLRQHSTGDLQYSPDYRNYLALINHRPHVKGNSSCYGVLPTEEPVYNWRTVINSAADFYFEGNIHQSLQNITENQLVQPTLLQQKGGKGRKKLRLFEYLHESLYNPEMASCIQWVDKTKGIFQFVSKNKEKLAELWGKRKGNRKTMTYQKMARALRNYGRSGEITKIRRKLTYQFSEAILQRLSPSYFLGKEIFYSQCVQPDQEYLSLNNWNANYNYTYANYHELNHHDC
In short: as §1

[14] = molecular target: ELF4 (Homo sapiens, UniProt Q99607 1-663); settings: protein: recombinant; tags: N-terminal GST; dsDNA, one strand shown
ELF4, sequence (Q99607 whole entry): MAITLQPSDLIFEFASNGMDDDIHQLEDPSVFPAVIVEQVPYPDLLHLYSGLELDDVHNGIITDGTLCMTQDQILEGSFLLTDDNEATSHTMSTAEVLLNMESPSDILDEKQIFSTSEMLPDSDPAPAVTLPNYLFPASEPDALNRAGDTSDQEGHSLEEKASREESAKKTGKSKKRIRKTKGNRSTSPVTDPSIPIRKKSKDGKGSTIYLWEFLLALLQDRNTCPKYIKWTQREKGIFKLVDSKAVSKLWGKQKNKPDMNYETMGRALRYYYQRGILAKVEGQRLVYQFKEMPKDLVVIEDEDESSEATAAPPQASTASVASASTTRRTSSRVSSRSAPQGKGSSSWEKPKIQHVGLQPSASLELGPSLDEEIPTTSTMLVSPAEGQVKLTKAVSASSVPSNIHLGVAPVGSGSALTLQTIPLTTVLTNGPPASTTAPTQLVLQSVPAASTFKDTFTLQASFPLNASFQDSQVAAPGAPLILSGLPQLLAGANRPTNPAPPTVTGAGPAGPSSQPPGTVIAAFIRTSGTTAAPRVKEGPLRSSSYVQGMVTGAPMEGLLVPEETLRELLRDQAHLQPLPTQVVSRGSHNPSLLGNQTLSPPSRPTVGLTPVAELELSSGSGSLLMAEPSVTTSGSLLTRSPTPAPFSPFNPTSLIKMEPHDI
In short: as §1

[15] = molecular target: T9, ELK4 (Homo sapiens, UniProt P28324-2 1-405); settings: protein: recombinant; tags: N-terminal GST; dsDNA, one strand shown
T9 sequence: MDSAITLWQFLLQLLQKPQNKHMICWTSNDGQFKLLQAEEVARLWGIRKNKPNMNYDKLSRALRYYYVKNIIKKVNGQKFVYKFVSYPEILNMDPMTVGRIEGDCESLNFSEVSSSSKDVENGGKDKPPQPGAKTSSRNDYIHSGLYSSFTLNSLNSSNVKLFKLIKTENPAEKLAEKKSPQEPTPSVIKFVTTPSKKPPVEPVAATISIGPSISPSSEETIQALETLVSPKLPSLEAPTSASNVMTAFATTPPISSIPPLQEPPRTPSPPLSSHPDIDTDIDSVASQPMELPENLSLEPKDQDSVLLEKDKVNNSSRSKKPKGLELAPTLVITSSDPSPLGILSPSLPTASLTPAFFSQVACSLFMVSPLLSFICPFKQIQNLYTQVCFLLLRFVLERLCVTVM
In short: as §1

[16] = molecular target: T10, ETV2 (Homo sapiens, UniProt O00321 1-342); settings: protein: recombinant; tags: N-terminal GST; dsDNA, one strand shown
T10 sequence: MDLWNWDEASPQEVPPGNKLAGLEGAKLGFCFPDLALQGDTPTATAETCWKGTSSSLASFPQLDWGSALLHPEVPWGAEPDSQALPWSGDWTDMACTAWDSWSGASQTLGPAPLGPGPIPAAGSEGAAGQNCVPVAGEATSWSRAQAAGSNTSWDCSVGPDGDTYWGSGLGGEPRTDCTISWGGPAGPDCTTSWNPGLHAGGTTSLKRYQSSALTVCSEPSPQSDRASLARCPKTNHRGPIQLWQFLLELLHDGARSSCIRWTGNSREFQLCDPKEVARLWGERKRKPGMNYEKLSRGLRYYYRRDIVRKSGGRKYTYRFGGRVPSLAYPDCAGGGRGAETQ
In short: as §1

[17] = molecular target: T11, ELF3 (Homo sapiens, UniProt P78545 1-371); settings: protein: recombinant; tags: N-terminal GST; dsDNA, one strand shown
T11 sequence: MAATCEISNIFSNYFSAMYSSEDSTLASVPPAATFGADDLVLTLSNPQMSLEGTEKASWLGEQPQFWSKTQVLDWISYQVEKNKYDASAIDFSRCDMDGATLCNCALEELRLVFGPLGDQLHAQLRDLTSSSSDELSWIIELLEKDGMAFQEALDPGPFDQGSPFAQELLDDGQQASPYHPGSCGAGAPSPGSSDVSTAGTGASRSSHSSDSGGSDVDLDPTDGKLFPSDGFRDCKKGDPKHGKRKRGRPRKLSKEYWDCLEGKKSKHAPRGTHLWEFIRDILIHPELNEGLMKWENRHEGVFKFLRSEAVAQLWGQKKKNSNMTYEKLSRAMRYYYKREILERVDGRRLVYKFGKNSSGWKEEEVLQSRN
In short: as §1

[18] = molecular target: CRX (Homo sapiens, UniProt O43186 1-299); settings: protein: recombinant; tags: N-terminal GST; dsDNA, one strand shown
CRX, sequence (O43186 whole entry): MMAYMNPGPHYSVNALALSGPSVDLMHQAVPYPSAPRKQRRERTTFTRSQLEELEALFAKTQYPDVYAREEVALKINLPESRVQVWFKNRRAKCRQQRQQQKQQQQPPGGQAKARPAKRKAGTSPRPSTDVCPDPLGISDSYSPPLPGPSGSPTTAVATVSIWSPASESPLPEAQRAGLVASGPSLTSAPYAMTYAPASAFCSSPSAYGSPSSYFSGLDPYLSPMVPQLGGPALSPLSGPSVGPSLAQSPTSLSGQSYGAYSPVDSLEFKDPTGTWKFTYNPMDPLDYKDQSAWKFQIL
In short: as §1

[19] = molecular target: ETV1 (Homo sapiens, UniProt P50549 1-477); settings: protein: recombinant; tags: N-terminal GST; dsDNA, one strand shown
ETV1, sequence (P50549 whole entry): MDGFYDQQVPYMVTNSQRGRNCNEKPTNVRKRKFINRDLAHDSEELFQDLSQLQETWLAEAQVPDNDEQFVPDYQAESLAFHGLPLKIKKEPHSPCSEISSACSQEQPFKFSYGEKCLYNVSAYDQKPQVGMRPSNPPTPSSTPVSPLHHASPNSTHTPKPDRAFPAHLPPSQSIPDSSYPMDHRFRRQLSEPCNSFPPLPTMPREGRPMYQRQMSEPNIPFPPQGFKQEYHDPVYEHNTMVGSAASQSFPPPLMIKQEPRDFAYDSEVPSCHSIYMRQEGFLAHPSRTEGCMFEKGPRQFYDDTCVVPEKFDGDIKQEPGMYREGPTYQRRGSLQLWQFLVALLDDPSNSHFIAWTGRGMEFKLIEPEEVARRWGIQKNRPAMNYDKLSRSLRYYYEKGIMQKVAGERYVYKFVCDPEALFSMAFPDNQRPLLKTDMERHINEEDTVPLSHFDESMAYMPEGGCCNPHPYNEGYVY
In short: as §1

## CTCCCC
[1]
  binding signal: 1.44 fold enrichment (6-mer frequency, TF over GST control)
[2]
  binding signal: 1.31 fold enrichment (6-mer frequency, TF over GST control)
[3]
  binding signal: 1.41 fold enrichment (6-mer frequency, TF over GST control)
[4]
  binding signal: 1.45 fold enrichment (6-mer frequency, TF over GST control)
[5]
  binding signal: 1.45 fold enrichment (6-mer frequency, TF over GST control)
[6]
  binding signal: 1.56 fold enrichment (6-mer frequency, TF over GST control)
[7]
  binding signal: 1.3 fold enrichment (6-mer frequency, TF over GST control)
[8]
  binding signal: 1.38 fold enrichment (6-mer frequency, TF over GST control)
[9]
  binding signal: 1.4 fold enrichment (6-mer frequency, TF over GST control)
[10]
  binding signal: 1.4 fold enrichment (6-mer frequency, TF over GST control)
[11]
  binding signal: 1.39 fold enrichment (6-mer frequency, TF over GST control)
[12]
  binding signal: 1.14 fold enrichment (6-mer frequency, TF over GST control)
[13]
  binding signal: 1.28 fold enrichment (6-mer frequency, TF over GST control)
[14]
  binding signal: 1.42 fold enrichment (6-mer frequency, TF over GST control)
[15]
  binding signal: 1.38 fold enrichment (6-mer frequency, TF over GST control)
[16]
  binding signal: 1.63 fold enrichment (6-mer frequency, TF over GST control)
[17]
  binding signal: 1.25 fold enrichment (6-mer frequency, TF over GST control)
[18]
  binding signal: 1.19 fold enrichment (6-mer frequency, TF over GST control)
[19]
  binding signal: 1.46 fold enrichment (6-mer frequency, TF over GST control)
